Experimental data as given in PubChem BioAssay AID1159580 (chemical genetic matrix, 2015).
Among all 5,500 compounds or so, about 2,000 (36%) were called active. Inconclusive results (about 18%) are left out. No stated cut-off is given here; in the data, active means normalized growth mostly below about 0.91 (no sharp cut-off); inconclusive means no clear call, values can overlap the other calls; inactive means mostly above about 0.92. Some of the results follow.

Assay: chemical genetic growth profiling, strain panel (AID 1159580);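 further: tested at 20 µM; growth read once vehicle control cultures reached saturation at 30 °C; 1 = growth at the plate median or of vehicle wells; lower values mean less growth of the strain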
Conditions: S. cerevisiae deletion strains, growth OD

Measured: normalized growth

CCN1CCC[C@H]1CNC(=O)c1cc(S(N)(=O)=O)ccc1OC
inactive: locus YAL013W, strain DEP1, active compounds read low 1.02 | locus YAL040C, strain CLN3, active compounds read low 1.07 | locus YCL061C, strain MRC1 (second series), active compounds read low 1.01 | locus YDR150W, strain NUM1, active compounds read low 1.01 | locus YDR363W, strain ESC2, active compounds read low 1.03 | locus YER002W, strain NOP16, active compounds read low 1.02 | locus YGR078C, strain PAC10, active compounds read low 1.02 | locus YGR229C, strain SMI1, active compounds read low 1.02 | locus YMR307W, strain GAS1, active compounds read low 0.997 | locus YNL128W, strain TEP1, active compounds read low 0.995 | locus YNL153C, strain GIM3, active compounds read low 1.02 | locus YNL175C, strain NOP13, active compounds read low 1 | locus YNL197C, strain WHI3, active compounds read low 1.01 | locus YNL224C, strain SQS1, active compounds read low 1.01 | locus YOR083W, strain WHI5 (second series), active compounds read low 1.01 | locus YPL055C, strain LGE1, active compounds read low 1.01
